Bioassay records deposited in PubChem by several laboratories.
A selection: hits, their analogues and other compounds. The true share with any hit is near 4.3%.
TRPM1 prom inh: inhibitors of MITF-driven TRPM1 promoter in melanoma cells; SK-MEL-5 TRPM1 promoter luciferase, 24 h; AID 488899; inhibition, % at 12.5 µM; 330,000 compounds, 0.83% hits;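 active = mean inhibition across replicates of 60% or more, whatever share of single replicates reaches that level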
Peg3 prom inh: Peg3 promoter activity inhibition; HeLa PEG-Prom luciferase reporter, luminescence, overnight; inhibition, % at 20 µM; 360,000 compounds, 1.7% hits;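 active = inhibition of at least 50% at 20 µM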
CHOP inh: inhibitors of CHOP induction in ER stress response; AID 2732; CHO-K1 CHOP-promoter luciferase, tunicamycin-induced, 15-18 h; inhibition, % at 10 µM; 220,000 compounds, 3.8% hits;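 active = compounds that reduced the stress-induced luciferase reporter signal by more than about 70% of percent inhibition, limit read from the data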
CF NFkB inh: inhibitors of cystic fibrosis induced NF-kB; AID 588850; 360,000 compounds, 0.86% hits; inhibition, % at 5 µM; KKLEB NF-kB-GFP reporter, PAF-induced, GFP fluorescence overnight;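 active = at least 50% inhibition at 5 µM, scaled per plate between neutral and stimulator controls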;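 also: PAF is a Pseudomonas aeruginosa culture filtrate used as stimulus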
KKLEB tox: counter-screen for CF NF-kB inhibitors: cytotoxicity. KKLEB CF airway cells viability, ATPlite luminescence, overnight; active compounds read low; cells stimulated with P. aeruginosa culture filtrate. activity change (cytotoxicity), % at 5 µM. 360,000 compounds, 0.36% hits. AID 602141;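 active = corrected activity change at or below -50% at 5 µM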
HIF-2a block: inhibitors of HIF-2a; 786-0 RCC cells HIF-2a reporter, luciferase luminescence, overnight; inhibition, % at 18.8 µM; 360,000 compounds, 0.72% hits;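 active = inhibition of the luminescence signal of 40% or more relative to plate controls, in a single-dose primary screen at 18.75 µM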
Each line names hits and unclear results; the compound was inactive in the other large screens; ! = a repeat was not active.

Cc1nc(COC(=O)c2ccc(CO)cc2)cs1	none
Clc1ccc(CSc2cc3c(nn2)-c2ccccc2CC3)cc1	CHOP inh 77
CCOC(=O)C1=C(O)C(=O)NC(c2ccccc2)=C(OC2CCCCC2)C1	none
COc1cc(NS(=O)(=O)c2ccc(OC)c(OC)c2)cc(OC)c1	Peg3 prom inh 52
COc1cc(-c2nc(-c3ccccc3)c(-c3ccc(F)cc3)[nH]2)cc2c1OCO2	CHOP inh 70
O=C(CCc1ccccc1)Nc1ccccc1	none
COc1cccc(C(=O)Nc2cccc(-c3nnc(-c4ccco4)o3)c2)c1	Peg3 prom inh 94.1
CCOC(=O)/C(=C/C=C1\Sc2cc(C)c(C)cc2N1CC)C(C)=O	CHOP inh 94
C[C@H]1CN(CCc2ccccc2)C(=O)[C@@H]1CC(=O)Nc1ccc(Br)cc1	none (no result: TRPM1 prom inh, CHOP inh)
COC(=O)c1[nH]c2c(c1C)C(=O)CC(c1ccccc1)C2 (configuration not stated)	none (no result: CHOP inh)
Cc1ccc(CNCC(O)(c2ccc(F)cc2)c2ccc(F)cc2)cc1	CHOP inh 86
COc1ccc(S(=O)(=O)N2CCC(C)CC2)cc1OC	none (no result: CHOP inh)
C=CCn1c(SCc2c(C)noc2C)nc2sc3c(c2c1=O)CCCCC3	none
O=S1(=O)C[C@H](N2CCOCC2)[C@@H](COCc2ccccc2)N1	none (no result: TRPM1 prom inh, CHOP inh)
Cc1ccc2nc(NC(=O)CNS(=O)(=O)c3ccc(Br)s3)sc2c1	none
CC(C)(C)c1nc2sc3c(c2c(=O)o1)CCCC3	CHOP inh 79
CCCCCCCCCCOC(=O)Cn1c(COc2ccccc2OC)[n+](C)c2ccccc21	TRPM1 prom inh 83, Peg3 prom inh 106, CF NFkB inh 51, KKLEB tox -54, HIF-2a block 42 (no result: CHOP inh)
O=C(Nc1ncccc1Cl)C(Sc1ccccc1)c1ccccc1 (configuration not stated)	CHOP inh 75
COCCN(Cc1ccccc1)C(=O)c1cc(-c2ccc(OC)c(OC)c2)nc2ccccc12	Peg3 prom inh 52 (no result: CHOP inh)
CCOc1ccc(NC(=O)C2CC(=O)N(CC)C(=Nc3ccc4c(c3)OCO4)S2)cc1 (configuration not stated)	CHOP inh 72
CCOC(=O)N1CCN(C(=O)CSc2ccc(-c3cccc(OC)c3)nn2)CC1	CHOP inh 77
CC1CCc2cc(F)cc3c(O)c(C(=O)NCC4CCCO4)c(=O)n1c23 (configuration not stated)	CHOP inh 77
Cc1ccc(-c2ccc(OC(=O)c3ccc(=O)[nH]c3)c(C)c2)cc1	none (no result: CHOP inh)
CC1CCN(c2ccc(NC(=O)c3ccc([N+](=O)[O-])o3)cc2)CC1	TRPM1 prom inh 81, Peg3 prom inh 106, CF NFkB inh 95, KKLEB tox -98, HIF-2a block 53 (no result: CHOP inh)
CC(C(=O)Nc1cccnc1)N1C(=O)c2ccccc2C1=O (configuration not stated)	none
COc1ccc2nc(N3C(=O)CNC3=S)sc2c1	none
CCCOc1ncnc2c1[nH]c1ccccc12	CHOP inh 72
O=C(NC1CCCCC1)C(c1ccc(F)cc1)N(CCc1ccccc1)C(=O)CN1C(=O)c2ccccc2S1(=O)=O (configuration not stated)	TRPM1 prom inh 64.2, Peg3 prom inh 79.2
COCCCN(C(=O)Cc1ccc(S(=O)(=O)N2CCOCC2)s1)c1c(N)n(Cc2ccccc2)c(=O)[nH]c1=O	none (no result: CHOP inh)
O=C1NN=C(c2ccc(Cl)cc2)CC1c1cccc(Br)c1 (configuration not stated)	CHOP inh 78
O=C(Nc1cccc(Cl)c1Cl)c1snnc1-c1ccccc1	none
CCOc1ccc(N2C(=O)/C(=C\c3ccc(OC)c(O)c3)S(=O)(=O)C2c2cccc([N+](=O)[O-])c2)cc1 (configuration not stated)	none
CCCCOc1ccc(Cc2c(O)nc(SC)[nH]c2=O)cc1	none (no result: CHOP inh)
Cc1ccc(C(=O)/C=C/Nc2ccccc2C(N)=O)cc1	KKLEB tox -56
Cc1ccc(S(=O)(=O)Nc2ccc(C(OC(=O)c3ccccc3[N+](=O)[O-])(C(F)(F)F)C(F)(F)F)cc2)cc1	CHOP inh 76
COc1ccc(/C=C(\C#N)C(=O)OCC(=O)Nc2ccc(C(C)(C)C)cc2)cc1	none
Cc1cc[n+](C2=C([O-])c3ccccc3C(=O)/C2=N\S(=O)(=O)c2cccs2)cc1C	none
COc1ccc(C(=O)c2sc(Nc3ccccc3)nc2N)cc1OC	Peg3 prom inh 78.1 (no result: CHOP inh)
COc1ccc(N2CCCC2)c(NC(=O)c2ccc([N+](=O)[O-])o2)c1	Peg3 prom inh 53 (no result: CHOP inh)
COc1ccc(-c2noc(CN(C)C(=O)CCCN3C(=O)[C@H]4CC=CC[C@H]4C3=O)n2)cc1	none (no result: TRPM1 prom inh, CHOP inh)
COc1ccc(C(=O)Nc2nc(C)c3cc4c(cc3n2)OCO4)cc1	CHOP inh 72
COc1cc(OC)c(NC(=O)c2ccccc2F)cc1Cl	none
COc1ccc(N=C2NC(=O)/C(=C/C=C/c3ccccc3)S2)cc1	CHOP inh 77
Cc1ccc2cc(CN(Cc3nnnn3C3CCCCC3)CC3CCCO3)c(=O)[nH]c2c1 (configuration not stated)	none
C=CCc1ccccc1OCC(O)CN1CCN(c2ccccc2OC)CC1 (configuration not stated)	none
Cc1ccc(Sc2cnc3ccccc3n2)cc1	CHOP inh 86
CCCCN(CC)CCCNC(=O)c1cc2c(=O)n(CC)c3ccccc3c2s1	TRPM1 prom inh 69.2, Peg3 prom inh 89.0 (no result: CHOP inh)
Cc1cccc(NC(=O)Cn2c(O)c(N=NC(N)=S)c3ccccc32)c1	CHOP inh 94.2
N/C(=N\N=C/c1ccc(Br)cc1)N/N=C\c1ccc(Br)cc1	Peg3 prom inh 102
O=C1COc2ccc(C(=O)COC(=O)Cc3ccc(F)cc3)cc2N1	none (no result: CHOP inh)
c1ccc(-c2ncc3c(ccc4ccccc43)n2)cc1	CHOP inh 80.0, KKLEB tox -54.2
CSC1=N/C(=C\c2ccc(C)cc2)C(=O)S1	none
CCC/C=C/c1ccc(CN2C(CC(C)C)C(=O)N(Cc3cn(CC4CCCCC4)nn3)CCS2(=O)=O)cc1 (configuration not stated)	none (no result: TRPM1 prom inh, CHOP inh)
CCC(C)NC(=O)c1c(N)n(/N=C/c2ccccn2)c2nc3ccccc3nc12 (configuration not stated)	none
CNC(=S)N(CCN(C)C)Cc1cc2cc3c(cc2[nH]c1=O)OCO3	none (no result: CHOP inh)
O=C(CSc1nnc(-c2ccc(F)cc2)o1)Nc1ccc(S(=O)(=O)N2CCCCCC2)cc1	CHOP inh 84
COc1ccc(F)cc1-c1cc(NC=O)c2ncc(-c3cccc(C(F)(F)F)c3)n2c1	none (no result: TRPM1 prom inh, CHOP inh)
O=C1C(Cl)=C(NCCc2ccccc2)C(=O)c2ccccc21	TRPM1 prom inh inconclusive, Peg3 prom inh 63 (no result: CHOP inh)
O=C1/C(=N\S(=O)(=O)c2cccs2)C([n+]2cccc(Cc3ccccc3)c2)=C([O-])c2ccccc21	TRPM1 prom inh 91, CF NFkB inh 56
CCCn1nc(C(=O)NNC(=O)CCCOc2ccc(OC)cc2)c2ccccc2c1=O	none (no result: CHOP inh)
